rTrxR1 inhibitor – inhibitors of rat thioredoxin reductase 1; recombinant rTrxR1, NADPH fluorescence consumption, selenite substrate; AID 588453; O89049; Potency, µM (top dose mostly 114 µM), inactives show at the highest dose activity change, negative = inhibition, actives largely listed as inhibitors; 1% of 390,000 active; note: potency is the fitted concentration of half-maximal effect; nearly all actives have a fitted effect of over 65% in size
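Rat TrxR1 (90 nM in the dispensed reagent) was pre-reduced with 400 uM NADPH for 5 min at room temperature, then incubated with compound for 15 min. After 400 uM selenite was added, NADPH fluorescence (Ex 340/Em 450 nm) was followed for 8 min.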
CtBP-E1A blk – inhibitors of CtBP/E1A interaction. activity change, % (test concentration not listed). 0.49% of 340,000 active. AlphaScreen GST-E1A/His-CtBP binding, 1536-well; stronger effect = lower value; in the data active = activity change below about -65%; inconclusive = mostly about -30% to -63%
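In 5 uL wells, 23 nL compound meets equimolar GST-E1A and His-CtBP (5X stock 125 nM each) for 2 h, 37 °C. Beads (5X, 50 ug/mL) then 1 h, 37 °C, dark.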
GALK inhibitor – blocks human galactokinase activity; Purified GALK, Kinase-Glo residual ATP luminescence; Potency, µM (doses to about 57.5 µM), for inactives: top-dose activity change, negative = inhibition, most hits filed as inhibitors; P51570; 0.007% of 270,000 active; note: potency is the fitted concentration of half-maximal effect
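5 nM enzyme, 35 uM ATP, 100 uM galactose, 20 mM HEPES pH8.0, 5 mM MgCl2; 1 h RT; residual ATP by Kinase-Glo Plus luminescence, qHTS format.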
Eya2 phos inh – blocks the phosphatase activity of human Eya2. AID 488837. recombinant Eya2, OMFP fluorescence dephosphorylation (OMFP is methylfluorescein phosphate). Potency, µM (doses to about 76.9 µM), without a hit: at the highest dose activity, negative = inhibition, actives largely listed as inhibitors. 0.006% of 330,000 active; note: potency is the fitted concentration of half-maximal effect
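Eya2 protein (added as 0.2 uM solution) was preincubated with compound for 10 min at ambient temperature in 50 mM HEPES pH 7.5, 50 mM NaCl, 5 uM MgCl2, 0.05% BSA, 1 mM DTT. OMFP (added at 50 uM) then reacted 10 min; fluorescence read at 485/525 nm.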
Six1-Eya2 blk – inhibitors of human Six1/Eya2 interaction. AID 651725. 0.56% of 360,000 active. Q15475+O00167. AlphaScreen GST-Six1/His-Eya2 binding, biochemical; stronger effect = lower value. activity change, % (no concentration beside the values); in the data active = activity change below about -65%; inconclusive = mostly about -30% to -63%
Target sequence (O00167 whole entry, looked up): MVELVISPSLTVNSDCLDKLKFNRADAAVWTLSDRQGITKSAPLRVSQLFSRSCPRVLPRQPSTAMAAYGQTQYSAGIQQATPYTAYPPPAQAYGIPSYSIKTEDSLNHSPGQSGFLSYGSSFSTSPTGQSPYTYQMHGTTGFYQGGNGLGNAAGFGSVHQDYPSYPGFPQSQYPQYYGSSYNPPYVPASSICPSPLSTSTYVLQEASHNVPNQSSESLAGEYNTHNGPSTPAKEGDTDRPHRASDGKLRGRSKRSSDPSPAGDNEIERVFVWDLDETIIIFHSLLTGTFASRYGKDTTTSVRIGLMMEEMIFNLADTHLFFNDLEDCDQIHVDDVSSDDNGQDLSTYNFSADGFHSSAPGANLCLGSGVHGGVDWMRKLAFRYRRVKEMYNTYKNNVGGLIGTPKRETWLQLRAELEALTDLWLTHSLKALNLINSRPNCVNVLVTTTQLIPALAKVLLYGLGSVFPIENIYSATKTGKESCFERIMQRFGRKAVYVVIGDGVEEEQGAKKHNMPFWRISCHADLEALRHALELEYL
Target sequence (Q15475 whole entry, looked up): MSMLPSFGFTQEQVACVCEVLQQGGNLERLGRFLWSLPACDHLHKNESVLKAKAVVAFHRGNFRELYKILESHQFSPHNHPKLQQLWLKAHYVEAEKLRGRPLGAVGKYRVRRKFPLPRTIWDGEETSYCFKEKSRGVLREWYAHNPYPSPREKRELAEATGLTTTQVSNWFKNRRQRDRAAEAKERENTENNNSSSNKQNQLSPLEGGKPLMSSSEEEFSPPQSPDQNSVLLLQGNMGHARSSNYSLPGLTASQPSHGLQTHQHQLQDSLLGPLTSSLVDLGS
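AlphaScreen luminescence read after one hour at 37 °C in darkness. Pin-transferred compounds met GST-Six1 and His-Eya2 protein (5X stock 250 nM/500 nM) plus glutathione donor and Ni-chelate acceptor beads (5X, 50 ug/mL).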
TrxR1 substrate – substrates of rat thioredoxin reductase 1. purified TrxR1 substrate turnover, NADPH consumption readout. Potency, µM (series often up to 114 µM), for inactives: at the highest dose activity change, negative = substrate turnover. 0.01% of 390,000 active; note: potency is the fitted concentration of half-maximal effect; nearly all actives have a fitted effect of over 50% in size
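Rat TrxR1, dispensed at 90 nM, was prereduced with 400 uM NADPH (final) for 5 min at ~22 deg C, then incubated with compound 15 min before 400 uM selenite. A first-read NADPH fluorescence drop versus no-compound background flagged substrates.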
* hit, by the source's call; ? = inconclusive; . = no result given; ! = a repeat was not active; [ ] = another dose, or the depositor's remark. The list is not random: actives were taken first. Their share in the collection is about 1.5%. Unless noted, calls come from the whole dose curve; as a rule, active = well fitted curve in the direction sought with a large enough effect; inconclusive = small, poorly fitted or top-dose-only effect, or another doubt; inactive = no such curve, though single readings can be large; an effect the other way counts as inactive or inconclusive. % is set by controls: 0 for no effect and ±100 for the full control effect.

SMILES | rTrxR1 inhibitor | CtBP-E1A blk | GALK inhibitor | Eya2 phos inh | Six1-Eya2 blk | TrxR1 substrate
Cc1ccc(NC(=O)NCc2ccc3c(c2)CCN3C(=O)c2ccccc2)c(Cl)c1 | 36%[57.1 µM] | . | . | . | . | 6%[57.1 µM]
Cc1oc(-c2ccc(Cl)cc2)nc1CS(=O)CC(=O)N1CCC2(CC1)OCCO2 (centres undefined) | 50µM* | 0 | 0% | 15% | -8 | 25%
O=[N+]([O-])c1ccc(Sc2nc3ccccc3o2)c([N+](=O)[O-])c1 | 0.63µM* | 4 | -2% | -7% | -4 | 4%
O=c1[nH]c(=O)n(-c2cccc(Cl)c2)c(O)c1/C=N/c1ccccn1 | -15%[57.1 µM] | 2 | 5% | 4% | -5 | 12%[57.1 µM]
CSc1ncc(/C=C2/C(=O)NC(=O)N(c3ccc(C)cc3)C2=O)cn1 | 7.9µM* | -7 | -1% | ? | 0 | 1%
CNCCc1c[nH]c2ccccc12 | 56µM* | -6 | 8% | -14% | 1 | 5%
CCCCCCCCCCCCCC(=O)O[C@@H]1[C@@H](C)[C@@]2(O)[C@@H](C=C(CO)C[C@@]3(O)C(=O)C(C)=C[C@@H]23)C2C(C)(C)[C@@]21OC(C)=O (some centres undefined) | 20%[57.1 µM] | . | . | ? | . | ?
CCCN1CCC[C@@H]2Cc3n[nH]cc3C[C@H]21 | 7% | . | . | . | . | .
CCCn1c(=O)n(C)c(=O)c2c(SCC(=O)NC34CC5CC(CC(C5)C3)C4)nc(CC(C)C)nc21 | 29% | 1 | 2% | 2% | 0 | 1%
COC[C@H]1OC(=O)c2coc3c2[C@@]1(C)C1=C(C3=O)C2CCC(=O)[C@@]2(C)C[C@H]1OC(C)=O (some centres undefined) | 15µM*! | . | . | -2% | . | 15%[57.1 µM]
CN(C)[C@@H]1C(=O)C(C(N)=O)=C(O)[C@@]2(O)C(=O)C3=C(O)c4c(O)ccc(Cl)c4[C@@](C)(O)C3C[C@@H]12 (some centres undefined) | ? | -24 | . | 1% | -2 | -1%
COC(=O)[C@@H]1C[C@H]1[C@@H](NP(=O)(c1ccccc1)c1ccccc1)c1ccccc1 | 16µM* | 0 | . | 8% | 6 | 0%
CN1C(=O)/C(=C\c2ccc(Br)s2)C(=O)NC1=S | 3.2µM* | -15 | 6% | 15% | ? | -5%
CCOc1ccc(/C=C2/C(=O)NC(=O)N(CCc3ccc(F)cc3)C2=O)cc1 | 28µM* | . | -4% | 3% | 7 | 1%
O=[N+]([O-])c1ccc(CN2CCN(c3ccc(Cl)cc3)CC2)o1 | ? | -7 | 3% | -3% | 2 | -1%
COc1ccc(CCN)cc1OC | 4%[57.1 µM] | 0 | 4% | 9% | 5 | 6%[57.1 µM]
CCOc1ccc(NC(=O)c2cc3c(C)nn(-c4ccccc4)c3s2)cc1 | 43% | . | . | . | . | 36%
O=C1NC(=O)N(c2ccccc2)C(=O)/C1=C\c1ccc([N+](=O)[O-])o1 | . | . | -5% | 20% | . | .
COc1ccc(C=C2C(=O)NC(=S)NC2=O)cc1 | 2.8µM* | -2 | . | . | 9 | -4%
Cc1c(N=Nc2c(O)n(Cc3ccccc3)c(=O)[nH]c2=O)c(=O)n(-c2ccccc2)n1C | -12% | -72* | 2% | -3% | -89* | -17%
C[N+](C)(C)CC(=O)O | 27µM*! | 0 | . | -4% | 1 | -2%[57.1 µM]
CN1C(=O)NC(c2cccc(O)c2)C(C(=O)c2cccs2)C1(O)C(F)(F)F (centres undefined) | 32µM* | 8 | -1% | 3% | 1 | -5%
COc1ccc2nc(/N=C/c3c(O)n(-c4cccc(Cl)c4)c(=O)[nH]c3=O)sc2c1 | ? | ? | 1% | 10% | -71* | 9%
Cc1cc(C=C2C(=O)N(C)C(=S)N(C)C2=O)c(C)n1-c1cccnc1 | 20µM* | -3 | 0% | 6% | -24 | -5%
COc1cc(/C=C2\C(=O)NC(=O)N(CCc3ccc(F)cc3)C2=O)ccc1O | 14µM* | -1 | -1% | 3% | -2 | -9%
SMILES | rTrxR1 inhibitor | CtBP-E1A blk | GALK inhibitor | Eya2 phos inh | Six1-Eya2 blk | TrxR1 substrate
N#CCCN | -6%[57.1 µM] | . | . | 2% | . | 3%[57.1 µM]
CCCC[N+]12CCC(CC1)C(C(=O)c1cccs1)C2 (centres undefined) | -7%[57.1 µM] | 0 | -1% | 10% | 12 | -3%
CSc1ccc(Cl)c(C(=O)OCC(=O)N2CCN(C(=O)c3ccco3)CC2)c1 | ? | 2 | . | 5% | -2 | 10%
CC(C)(C)c1cc(C=C(C#N)C#N)cc(C(C)(C)C)c1O | ? | 2 | . | 5% | -9 | ?
O=C1NC(=O)N(CCC2=CCCCC2)C(=O)/C1=C/c1cccs1 | 7.9µM* | -16 | -6% | 22% | 0 | 4%[57.1 µM]
Cc1cccn2c(=O)c(/C=C(\C#N)c3nc4ccccc4s3)c(Oc3ccc(F)cc3)nc12 | 41% | . | . | . | . | 17%
OCCCc1ccc(O)c(O)c1 | 79µM* | 0 | 3% | 5% | -4 | 5%
CN[C@H](CC(C)C)C(=O)N[C@H]1C(=O)N[C@@H](CC(N)=O)C(=O)N[C@@H]2C(=O)N[C@H]3C(=O)N[C@H](C(=O)N[C@H](C(=O)O)c4cc(O)cc(O)c4-c4cc3ccc4O)[C@H](O)c3ccc(c(Cl)c3)Oc3cc2cc(c3O[C@@H]2O[C@H](CO)[C@@H](O)[C@H](O)[C@@H]2O[C@H]2C[C@](C)(N)[C@H](O)[C@H](C)O2)Oc2ccc(cc2Cl)[C@H]1O | 9%[57.1 µM] | . | . | 1% | . | 9%[57.1 µM]
N#Cc1c(/N=C/C2C(=O)NC(=S)NC2=O)sc2c1CCCC2 | 22µM* | -2 | 0% | 0% | -10 | -5%
COc1ccc(NC(=O)Cn2c3ccccc3c3nc4n(c(=O)c32)CCS4)cc1 | 21%[57.1 µM] | -4 | 0% | ? | 4 | 0%[57.1 µM]
COc1ccc(N2C(=O)NC(=O)/C(=C/c3ccc4c(c3)Cc3ccccc3-4)C2=O)cc1 | . | . | -2% | -5% | . | .
CC(N)[C@H](O)c1ccc(O)c(O)c1 (some centres undefined) | 18µM* | . | . | -2% | . | 9%[57.1 µM]
N[C@@H](Cc1ccc(N(CCCl)CCCl)cc1)C(=O)O | ? | -2 | . | 10% | -1 | 2%
O=P1(Oc2ccccc2)CC=CC(COC(c2ccccc2)(c2ccccc2)c2ccccc2)O1 (centres undefined) | 1% | . | . | . | . | -6%
COC(=O)[C@@H]1[C@@H](C(=O)OC)C2(c3ccccc3-c3ccccc32)N(c2ccc(Cl)cc2)N1C#N | 11µM* | -1 | -2% | 4% | -8 | -3%
CN(C)c1ccc(C=C2C=CC=C2)cc1 | ? | -27 | . | . | -66* | -10%
COc1cc(C(=O)OCc2cc(=O)c(O)co2)ccc1OC(F)F | 12% | 3 | -1% | ? | -7 | 7%

From PubChem
